In PubChem BioAssay AID504430 (National Center for Advancing Translational Sciences (NCATS), 2011):
This is one part of the list. The source made the active and inactive calls.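 The calls were made as follows: active = compounds that block the splicing kinase Clk1 enough to give a fitted half-inhibition concentration; inactive = the rest.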

Target: Dual specificity protein kinase CLK1 (Homo sapiens) (UniProt P49759)
Experiment: Kinase Inhibition Study on Inhibitors of CDC-like Kinase 1 (Reaction Biology data)
Settings: recombinant Clk1 kinase assay, 10 uM ATP
Excerpt: NIH Molecular Libraries Probe Production Centers Network [MLPCN] NIH Chemical Genomics Center [NCGC] MLPCN Grant: 1R03MH084827-01 Assay Submitter (PI): Tom Misteli NCGC Assay Overview: Alternative splicing of pre-mRNAs plays a major role in the regulation of eukaryotic gene expression. Alternative splicing is now thought to be one of the primary reasons for the complexity of higher organisms leading to an average of three protein isoforms per gene. Aberrant splicing can lead to a number of diseases and is known to play a role in rare genetic diseases such as progeria syndrome. Hutchinson-Gilford Progeria Syndrome (HGPS) is a pediatric premature aging disease caused by a spontaneous mutation in the lamin A/C (LMNA) gene due to a single point mutation in the lamin A gene effecting 1 in 4 million people. To identify both specific splicing modulators of the lamin A gene as well as general splicing modulators, a cell-based HTS assay was developed using a minigene reporter system (AIDs, 1459 & 1487). […] This AID summarizes the characterization of lead compounds in Clk1.
All kinase reactions were performed using 10 uM ATP in the assay. 100% activity was taken from kinase reactions with DMSO alone (the vehicle used for compound stock solutions).

Dual specificity protein kinase CLK1 (Homo sapiens), sequence (P49759 whole entry, looked up): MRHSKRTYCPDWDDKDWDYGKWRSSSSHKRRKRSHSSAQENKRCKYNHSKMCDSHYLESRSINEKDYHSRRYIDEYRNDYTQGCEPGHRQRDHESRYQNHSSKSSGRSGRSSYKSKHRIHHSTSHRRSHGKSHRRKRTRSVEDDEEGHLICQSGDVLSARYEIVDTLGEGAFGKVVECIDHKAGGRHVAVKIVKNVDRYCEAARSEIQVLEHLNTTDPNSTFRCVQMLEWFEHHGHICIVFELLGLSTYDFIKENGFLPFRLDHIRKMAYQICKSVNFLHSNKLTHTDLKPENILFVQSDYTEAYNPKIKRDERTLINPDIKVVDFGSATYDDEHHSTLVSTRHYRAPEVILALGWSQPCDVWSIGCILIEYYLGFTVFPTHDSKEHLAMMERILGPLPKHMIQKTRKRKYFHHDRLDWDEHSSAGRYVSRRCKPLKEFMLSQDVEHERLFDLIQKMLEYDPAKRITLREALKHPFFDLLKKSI

Potency, active:
CC(Nc1ncnc2ccc(-c3ccc4c(c3)OCO4)cc12)c1ccco1 (stereo not drawn) 5.75 µM
CN(Cc1cncn1C)c1ncnc2ccc(-c3ccc4c(c3)OCO4)cc12 2.8 µM
c1nc(N2CCOCC2)c2cc(-c3ccc4c(c3)OCO4)ccc2n1 1.11 µM
